According to the OligoGym collection:

Tests used:
Assay in all cases: pooled miR-30 sensor sort-seq; sequence = guide strand
Details in all cases: shRNA
NLRP9 = molecular target: NLRP9
NLRP3 = molecular target: NLRP3
NMD3 = molecular target: NMD3
NMRAL1 = molecular target: NMRAL1
NMNAT2 = molecular target: NMNAT2
NPBWR1 = molecular target: NPBWR1
NTRK2 = molecular target: NTRK2
NTHL1 = molecular target: NTHL1
NTM = molecular target: NTM
NTRK3 = molecular target: NTRK3
NT5C3L = molecular target: NT5C3L
NUP54 = molecular target: NUP54
ODF3L1 = molecular target: ODF3L1
OTP = molecular target: OTP
P2RY6 = molecular target: P2RY6
PARP11 = molecular target: PARP11
PCSK5 = molecular target: PCSK5
PGLYRP2 = molecular target: PGLYRP2
PION = molecular target: PION
PML = molecular target: PML
PPARGC1A = molecular target: PPARGC1A
POP5 = molecular target: POP5
PPARD = molecular target: PPARD
POU2F2 = molecular target: POU2F2
Also: reference of the scale not given here.

Question: Which sensor-assay potency score (higher = more potent) (NLRP9) does the source give for TTTCACACAAGTACAGACCAAC here?
Answer: -0.447

Question: For TTGTATTCCTCGTCAATCCAAG, which sensor-assay potency score (higher = more potent) (NLRP9) is on record?
Answer: -0.958

Question: AAGCTGTAGAACTTCTCGCAGT was tested. Which sensor-assay potency score (higher = more potent) (NLRP3) did it give?
Answer: -0.94

Question: For TTAGCCATTATCTTCATGCTGG, which sensor-assay potency score (higher = more potent) (NMD3) is on record?
Answer: 0.243

Question: For TTGGTCACGATGAAGGTGGCGT, which sensor-assay potency score (higher = more potent) (NMRAL1) is on record?
Answer: -0.0574

Question: How did the sensor-assay potency score (higher = more potent) (NLRP9) turn out when TTGTTTAACGTACTTGTGCTTC was run?
Answer: -0.694

Question: TTGGTGATGGGATTGAAGCTGC was tested. Which sensor-assay potency score (higher = more potent) (NMNAT2) did it give?
Answer: -0.365

Question: TAAAGAACATTGTCTTTGCTTT was tested. Which sensor-assay potency score (higher = more potent) (NMNAT2) did it give?
Answer: -0.457

Question: TATTGCTAGAACACTTAGGGAG was tested. Which sensor-assay potency score (higher = more potent) (NLRP9) did it give?
Answer: 0.102

Question: How did the sensor-assay potency score (higher = more potent) (NMD3) turn out when TTTATATCTTGGACTATGCTGC was run?
Answer: 0.0732

Question: TTTTTTTGCAACAAACTGCTCA was tested. Which sensor-assay potency score (higher = more potent) (NLRP9) did it give?
Answer: 0.0842

Question: TTCTGTGTCAGAAGTATCCGGA was tested. Which sensor-assay potency score (higher = more potent) (NLRP9) did it give?
Answer: 0.451

Question: TCGAATACACACACAAATCTGG was tested. Which sensor-assay potency score (higher = more potent) (NMD3) did it give?
Answer: -0.268

Question: With TACTTAACAAGTCTGATCTTGC as the sequence, how does the sensor-assay potency score (higher = more potent) (NMD3) read?
Answer: 0.186

Question: How did the sensor-assay potency score (higher = more potent) (NMNAT2) turn out when TTCTGTTAAATCAAGTTCCTTT was run?
Answer: 0.0856

Question: How did the sensor-assay potency score (higher = more potent) (NLRP3) turn out when TTCTCATAAAGGTCTCTCCTGT was run?
Answer: -0.131

Question: For TTAACAAGTCTGATCTTGCTTA, which sensor-assay potency score (higher = more potent) (NMD3) is on record?
Answer: 0.213

Question: For TTCACTAAAATAATCAACGTAA, which sensor-assay potency score (higher = more potent) (NMD3) is on record?
Answer: -0.261

Question: Which sensor-assay potency score (higher = more potent) (NMD3) does the source give for TATCTTGAGAGATCAGTCTTTG here?
Answer: -0.699

Question: TTATATTAAATAGGAAACCTGT was tested. Which sensor-assay potency score (higher = more potent) (NMNAT2) did it give?
Answer: -0.594

Question: How did the sensor-assay potency score (higher = more potent) (NLRP9) turn out when TTTACAAACAGGCTGAGCCAGC was run?
Answer: -0.948

Question: For ATCACCGCGTAGACAACTGGTA, which sensor-assay potency score (higher = more potent) (NPBWR1) is on record?
Answer: -0.96

Question: Which sensor-assay potency score (higher = more potent) (NTRK2) does the source give for TTTATCAGTGACGTCTGTGGAA here?
Answer: -0.0514

Question: For TTTTCCTCGCTTCTGCTGCAGC, which sensor-assay potency score (higher = more potent) (NTHL1) is on record?
Answer: -0.814

Question: Which sensor-assay potency score (higher = more potent) (NTM) does the source give for TTGTCTGTCTGCACCGAGCAGG here?
Answer: -0.782

Question: Which sensor-assay potency score (higher = more potent) (NTRK3) does the source give for TAGACATCTCTGGACATGCCGA here?
Answer: -0.718

Question: Which sensor-assay potency score (higher = more potent) (NTRK3) does the source give for TAGACAGTGAGGGCAACACTGG here?
Answer: -1.18

Question: With TTCTGTGCACATGCGTGTCCAC as the sequence, how does the sensor-assay potency score (higher = more potent) (NTHL1) read?
Answer: -0.487

Question: For TTCTTGGTCCACCTCAGCCTGT, which sensor-assay potency score (higher = more potent) (NTHL1) is on record?
Answer: -1.58

Question: TTGGTTGCCTTCTTGGTCCACC was tested. Which sensor-assay potency score (higher = more potent) (NTHL1) did it give?
Answer: -0.633

Question: With TAGCCCGTTGACCACATCCAGA as the sequence, how does the sensor-assay potency score (higher = more potent) (NT5C3L) read?
Answer: -1.7

Question: For TTGAAGAAGATGAGTTTTGAGA, which sensor-assay potency score (higher = more potent) (NTM) is on record?
Answer: -0.515

Question: TCAGAAATCACCTGTAACCGGT was tested. Which sensor-assay potency score (higher = more potent) (NT5C3L) did it give?
Answer: -0.094

Question: For TCGTTGATGATTTCTAACCTTT, which sensor-assay potency score (higher = more potent) (NTRK2) is on record?
Answer: -0.793

Question: For TAGAGCACTGACATGCTGTGGT, which sensor-assay potency score (higher = more potent) (NT5C3L) is on record?
Answer: 0.517

Question: How did the sensor-assay potency score (higher = more potent) (NTHL1) turn out when TCATCTGTCTGCAGGATGCTGT was run?
Answer: -0.751

Question: How did the sensor-assay potency score (higher = more potent) (NTM) turn out when TTGGCTTCTGAAATGTATGGTG was run?
Answer: 0.211

Question: TTTCCTAGACAAACTCGTCAGT was tested. Which sensor-assay potency score (higher = more potent) (NTRK2) did it give?
Answer: -0.24

Question: How did the sensor-assay potency score (higher = more potent) (NTM) turn out when TTTGTCATCCTTGTACCACTGG was run?
Answer: 0.733

Question: TTGATGTGCTGAACAAATGTGT was tested. Which sensor-assay potency score (higher = more potent) (NTRK2) did it give?
Answer: 0.264

Question: With TTTAGTACAGATGTATTTGGAC as the sequence, how does the sensor-assay potency score (higher = more potent) (NTRK2) read?
Answer: -0.241

Question: With TTGCCTTTCACAGTGAATGGAA as the sequence, how does the sensor-assay potency score (higher = more potent) (NTRK2) read?
Answer: 0.0334

Question: With TTTTTGTTCCTCATGGCACGGA as the sequence, how does the sensor-assay potency score (higher = more potent) (NTHL1) read?
Answer: 0.281

Question: TTCACTGCCACCAAGATCTTGT was tested. Which sensor-assay potency score (higher = more potent) (NTRK2) did it give?
Answer: 0.258

Question: How did the sensor-assay potency score (higher = more potent) (NTRK2) turn out when TTGTTTGACAGCTGGTACCAGG was run?
Answer: -0.771

Question: For TTGCTCAGAAGGACCACGCGAG, which sensor-assay potency score (higher = more potent) (NTM) is on record?
Answer: -0.271

Question: For TATTAGGAACCGGATCACCTGC, which sensor-assay potency score (higher = more potent) (NTRK2) is on record?
Answer: -1.01

Question: Which sensor-assay potency score (higher = more potent) (NT5C3L) does the source give for TGGAACACTTTCATCTGTCGGA here?
Answer: -0.0202

Question: TATGAAACAAAACAAAACCTTT was tested. Which sensor-assay potency score (higher = more potent) (NTRK2) did it give?
Answer: -1.09

Question: How did the sensor-assay potency score (higher = more potent) (NTHL1) turn out when TATTTCACCTTGCTCCTCCAGA was run?
Answer: -0.193

Question: Which sensor-assay potency score (higher = more potent) (NTRK2) does the source give for TTCAACATCATCTTCGTTGATG here?
Answer: -0.198

Question: Which sensor-assay potency score (higher = more potent) (NTHL1) does the source give for TTGATGTATTTCACCTTGCTCC here?
Answer: -0.737

Question: TATAGAACCACTGAAGCGCTGG was tested. Which sensor-assay potency score (higher = more potent) (NTRK2) did it give?
Answer: 0.358

Question: How did the sensor-assay potency score (higher = more potent) (NTHL1) turn out when TAGATGAGCTTGCCCAGCGTGG was run?
Answer: -1.11

Question: With TCTGTCTGCACCGAGCAGGTGT as the sequence, how does the sensor-assay potency score (higher = more potent) (NTM) read?
Answer: -0.506

Question: ATGTATTTCACCTTGCTCCTCC was tested. Which sensor-assay potency score (higher = more potent) (NTHL1) did it give?
Answer: 0.0621

Question: Which sensor-assay potency score (higher = more potent) (NTM) does the source give for AATCAGTCTTTTGTCATCCTTG here?
Answer: -0.561

Question: How did the sensor-assay potency score (higher = more potent) (NTM) turn out when TTCTTTCCTTCAATCAGTCTTT was run?
Answer: -0.442

Question: With ATCAGTGACAGCAGCACCTGGT as the sequence, how does the sensor-assay potency score (higher = more potent) (NTHL1) read?
Answer: -0.43

Question: Which sensor-assay potency score (higher = more potent) (NT5C3L) does the source give for TTTCCATTATATGCAAACCTGC here?
Answer: -1.3

Question: With TTGACCAGCTGTTGCTGCCAGT as the sequence, how does the sensor-assay potency score (higher = more potent) (NTHL1) read?
Answer: -1.05

Question: Which sensor-assay potency score (higher = more potent) (NTM) does the source give for TTGCACAATGAGGTGGACCCTA here?
Answer: -0.498

Question: How did the sensor-assay potency score (higher = more potent) (NUP54) turn out when TACAGATGTAGTTTGATTCTTT was run?
Answer: 0.197

Question: Which sensor-assay potency score (higher = more potent) (ODF3L1) does the source give for TAAGCTGGTGCCTTGAACATGG here?
Answer: 0.328

Question: How did the sensor-assay potency score (higher = more potent) (ODF3L1) turn out when ACATCCTCCTTGTAGAACCAGT was run?
Answer: -1.04

Question: For TGTCCCTTGAACACGTCCGTGT, which sensor-assay potency score (higher = more potent) (OTP) is on record?
Answer: -0.222

Question: With TTGGGCATAGTTGTAGATGAGC as the sequence, how does the sensor-assay potency score (higher = more potent) (P2RY6) read?
Answer: -1.06

Question: For TTGGTGAGCTTCTGGGTCCTGT, which sensor-assay potency score (higher = more potent) (P2RY6) is on record?
Answer: -0.191

Question: How did the sensor-assay potency score (higher = more potent) (PARP11) turn out when TTTTTTCTTGAGCTGAGCCTTT was run?
Answer: -0.428

Question: TTGATGAATCCGTACTTGCTGG was tested. Which sensor-assay potency score (higher = more potent) (PCSK5) did it give?
Answer: -0.268

Question: Which sensor-assay potency score (higher = more potent) (PGLYRP2) does the source give for TCGTACACGTAGCCGTCCGAGC here?
Answer: -1.66

Question: Which sensor-assay potency score (higher = more potent) (PGLYRP2) does the source give for TTGGACATCTGGACAGCCTTTT here?
Answer: -0.831

Question: Which sensor-assay potency score (higher = more potent) (PION) does the source give for TAGACTGAACTAAACTTGCAGC here?
Answer: -0.224

Question: TTTCTTCTTTTCTACACCCTGT was tested. Which sensor-assay potency score (higher = more potent) (PION) did it give?
Answer: 0.0243

Question: Which sensor-assay potency score (higher = more potent) (PML) does the source give for TATTGGAGACATCCTCTCCATA here?
Answer: -1.32

Question: How did the sensor-assay potency score (higher = more potent) (PPARGC1A) turn out when TAGGTAATGAAACCATAGCTGT was run?
Answer: -0.856

Question: For ATTAAATCTACTCTTAGCCAAG, which sensor-assay potency score (higher = more potent) (POP5) is on record?
Answer: -1.64

Question: How did the sensor-assay potency score (higher = more potent) (PPARD) turn out when TTGAACTTGACAGCAAATTCAA was run?
Answer: -0.881

Question: With TTGATCCGCTGCATCATCTGGG as the sequence, how does the sensor-assay potency score (higher = more potent) (PPARD) read?
Answer: -0.175

Question: TAGTTGTCTAGAGTCTTGGAGC was tested. Which sensor-assay potency score (higher = more potent) (PPARGC1A) did it give?
Answer: -1.01

Question: TTTGTCTCGATGCTGGTCCTCT was tested. Which sensor-assay potency score (higher = more potent) (POU2F2) did it give?
Answer: -0.192

Question: How did the sensor-assay potency score (higher = more potent) (PPARD) turn out when TTCGGTCTTCTTGATCCGCTGC was run?
Answer: 0.435

Question: For AAGATCAACAGCTGTCTCCTGT, which sensor-assay potency score (higher = more potent) (POP5) is on record?
Answer: 0.552

Question: For TTCGCTAGAAAACTCTTCTCTA, which sensor-assay potency score (higher = more potent) (POU2F2) is on record?
Answer: 0.465
